Assay outcomes as filed in PubChem BioAssay.
Only some compounds are listed: those with a hit (about 4.7% of all), similar ones and a draw of the others.
EBI2 block: EBI2 (human) antagonism. P32249. inhibition, % at 5 µM. 360,000 compounds, 0.81% hits. EBI2 beta-arrestin recruitment, luminescence, 7a,25-OHC stimulated; in the data active = inhibition above about 38%;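 also: enzyme fragment complementation signal reports receptor beta-arrestin coupling in cells; 0% = agonist plus DMSO wells and 100% = wells without agonist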
Target sequence (P32249 whole entry, looked up, the tested form may be a part): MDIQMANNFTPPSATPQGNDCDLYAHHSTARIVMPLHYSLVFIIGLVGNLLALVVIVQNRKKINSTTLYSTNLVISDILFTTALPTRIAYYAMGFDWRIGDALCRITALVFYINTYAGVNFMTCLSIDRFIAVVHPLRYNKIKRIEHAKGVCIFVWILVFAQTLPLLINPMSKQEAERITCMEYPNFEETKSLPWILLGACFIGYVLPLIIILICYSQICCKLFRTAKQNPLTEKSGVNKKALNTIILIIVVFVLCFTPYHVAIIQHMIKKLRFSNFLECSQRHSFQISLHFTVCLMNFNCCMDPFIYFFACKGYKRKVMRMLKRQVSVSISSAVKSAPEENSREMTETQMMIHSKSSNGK
TIM10 inh: inhibits growth of TIM10 yeast strain | 330,000 compounds, 1.4% hits | AID 463195 | S. cerevisiae TIM10 strain growth, BacTiter-Glo luminescence, 24 h | inhibition, % at 10 µM;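 active = inhibition of 40% or more at the single tested concentration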;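 also: wild-type TIM10 isogenic control strain grown at permissive 25 °C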
tim23-1 inh: inhibits growth of tim23-1 mutant yeast; AID 463212; S. cerevisiae tim23-1 growth, BacTiter-Glo luminescence, 24 h; inhibition, % at 20 µM; 330,000 compounds, 1.3% hits;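 active = growth inhibition of the mutant yeast at or above 50%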;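 also: temperature-sensitive mutant grown at 25 °C; plate controls were DMSO-treated mutant yeast for no effect and medium wells lacking yeast for full effect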
SKKanGAS inh: SKKanGAS growth inhibition. inhibition, % at 7.5 µM. S. pyogenes SKKanGAS, kanamycin growth, BacTiter-Glo, 6 h. 300,000 compounds, 1.3% hits;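 active = mean replicate score, as percent of positive control median, at least 50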;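 also: strain carries kanamycin resistance gene driven by streptokinase promoter and grows in 40 µg/ml kanamycin; loss of luminescence reflects streptokinase promoter inhibition or plain growth inhibition; 0% = median of DMSO wells and 100% = positive control at its reference dose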
PfHsp90 yeast 2: reduces growth (ATP signal) of yeast expressing P. falciparum Hsp90. S. cerevisiae expressing PfHsp90, BacTiter-Glo ATP, 48 h; yeast lacking PDR1 and PDR3 efflux regulators. inhibition, % at 9.4 µM. 310,000 compounds, 0.32% hits;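 active = every replicate shows inhibition above about 80%, whatever the replicate mean, limit read from the data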;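 also: 0% = DMSO neutral controls and 100% = 20 µM radicicol positive controls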
tim10-1 inh: inhibits growth of tim10-1 mutant yeast. inhibition, % at 20 µM. S. cerevisiae tim10-1 ts strain growth, BacTiter-Glo, 24 h. 330,000 compounds, 2.2% hits;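 active = inhibition of at least 40%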;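 also: mutant grown at 25 °C; 0% = DMSO wells with yeast and 100% = wells holding no yeast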
tim10-1 confirm: confirmation of tim10-1 mutant yeast growth inhibitors. 7,400 compounds, 56% hits. shares compounds with tim10-1 inh. S. cerevisiae tim10-1 ts strain growth, BacTiter-Glo, 24 h. inhibition, % at 20 µM;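 active = inhibition of yeast growth at or above a set limit in either of two repeat tests at 20 µM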;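 also: tim10-1 mutant grown at permissive 25 °C to find synthetic lethal compounds; 0% = DMSO yeast wells and 100% = medium wells without yeast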
tim10 confirm: TIM10 yeast growth inhibition, confirmed; inhibition, % at 10 µM; shares compounds with TIM10 inh; S. cerevisiae tim10 strain growth, BacTiter-Glo luminescence, 24 h; 4,600 compounds, 63% hits;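 active = inhibition of yeast growth at or above a set limit in either of two replicates at 10 µM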;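 also: this counterscreen used the strain with wild-type TIM10; 0% = yeast with DMSO and 100% = medium wells lacking yeast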
tim23-1 conf: tim23-1 yeast growth inhibition, confirmed; shares compounds with tim23-1 inh; S. cerevisiae tim23-1 growth, BacTiter-Glo luminescence, 24 h; inhibition, % at 20 µM; 4,400 compounds, 83% hits; AID 463218;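 active = inhibition above about 39% in either of two replicate wells at 20 µM, limit read from the data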;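 also: temperature-sensitive tim23-1 mutant grown at 25 °C; 0% = DMSO wells with yeast and 100% = medium wells without yeast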
The depositor's hits bear a star; ? = inconclusive; · = no result shown.

SMILES	EBI2 block	TIM10 inh	tim23-1 inh	SKKanGAS inh	PfHsp90 yeast 2	tim10-1 inh	tim10-1 confirm	tim10 confirm	tim23-1 conf
c1ccc(-c2nc3nonc3nc2-c2ccccc2)cc1	-14	64*	61*	3	-65	80*	72*	57*	84*
CCN(C[C@H]1N[C@@](Cc2ccccc2)(C(=O)OC)[C@H]2C(=O)N(Cc3ccccc3)C(=O)[C@@H]12)C(=O)Nc1ccc(C)cc1	7	8	18	·	3	16	·	·	·
O=C1/C(=C/c2ccncc2)SC(=S)N1N1CCOCC1	9	58*	69*	2	-1	56*	50*	55*	48*
CNC(=O)c1c(NC(=O)c2ccco2)sc2c1CCCC2	-3	26	58*	?	1	58*	39*	·	48*
CCCn1c(N)c(N(CCOC)C(=O)Cc2ccc(S(=O)(=O)N3CCOCC3)s2)c(=O)[nH]c1=O	-11	-12	-6	-1	-20	-11	·	·	·
CC(=O)Nc1cccc(C(=O)OCC(=O)N2CCC(c3ccccc3)=N2)c1	-1	11	15	-8	13	13	·	·	·
Cc1ccc(S(=O)(=O)/N=C(\Sc2ccccc2)c2ccccc2)cc1	1	29	52*	-2	20	51*	33*	·	62*
Cc1ccc(N=C2NC(=O)/C(=C\c3ccsc3)S2)c(C)c1	4	47*	58*	14	16	52*	30	-13	66*
N/C(=N\OC(=O)CCc1ccccc1)c1cccc(Br)c1	-1	63*	81*	-2	14	70*	64*	60*	76*
CCOC(=O)N=Nc1c2ccccc2c2nc3no[nH]c3nc12	-5	86*	55*	9	108*	76*	81*	96*	81*
Cc1ccc(C(=O)OCn2ncc(Cl)c(Cl)c2=O)cc1	21	72*	79*	7	96*	75*	78*	70*	71*
CC1=NN(c2cccc(C(=O)O)c2)C(=O)/C1=C\C=C/c1ccccc1	9	47*	53*	-1	·	43*	47*	42*	62*
COc1cccc2c1C(=O)c1c(O)c3c(c(O)c1C2=O)C[C@@](O)(C(C)=O)C[C@@H]3O[C@H]1C[C@H](N)[C@H](O)[C@H](C)O1	-7	·	·	·	49	·	·	·	·
CC(=O)Nc1ccc(S(=O)(=O)N[C@@H](C)C(=O)OCc2cc([N+](=O)[O-])cc3c2OCOC3)cc1	-3	5	-7	-3	8	-3	·	·	·
O=S(=O)(Nc1ccc(-c2nc3ccccc3o2)cc1)c1ccccc1	10	52*	61*	8	-115	47*	40*	36*	53*
N#C/C(=C\c1cccc(NC(=O)c2ccccc2Cl)c1)C(=O)NCCc1ccccc1	27	57*	60*	-2	-121	66*	61*	4	57*
Cc1onc(-c2ccccc2)c1-c1nc2cc(Cl)ccc2c(=O)o1	-12	19	68*	11	7	43*	18	·	53*
COc1cc(C(=O)N2CCN(C(=O)c3cc(-c4ccccc4)n[nH]3)CC2)cc(OC)c1OC	42	9	4	-3	-5	-5	·	·	·
Cc1cc(Nc2nc3ccccc3nc2Cl)n(-c2ccccc2)n1	7	31	38	-2	-17	40	23	·	·
COc1ccccc1CN1CC(C(=O)NCc2nccn2C)CCC1=O (configuration not stated)	1	-1	-5	-4	-5	-4	·	·	·
COc1ccccc1-c1nc2s/c(=C\c3cccs3)c(=O)n2n1	7	57*	78*	22	-14	64*	29	-18	76*
CCOc1cccc(-c2cc(NCCc3ccccn3)n3nccc3n2)c1	9	·	·	·	·	·	·	·	·
CCOc1ccc(N=c2scc(-c3ccccc3)n2CCO)cc1	17	13	22	0	5	24	·	·	·
COCCNC(=O)/C(C#N)=C/c1c(F)cccc1Cl	-38	66*	82*	-5	-27	63*	56*	63*	77*
c1ccc(COc2ccc(-c3cc4nc(NCCN5CCOCC5)ccn4n3)cc2)cc1	0	·	·	·	·	·	·	·	·
SMILES	EBI2 block	TIM10 inh	tim23-1 inh	SKKanGAS inh	PfHsp90 yeast 2	tim10-1 inh	tim10-1 confirm	tim10 confirm	tim23-1 conf
N/C(=N\OC(=O)c1ccc(F)cc1)c1ccccc1	-12	63*	73*	5	-3	68*	64*	61*	76*
O=C(NC1CCCCC1)C(Cc1ccccc1)N1C(=O)C2C3CCC(C3)C2C1=O (configuration not stated)	1	27	35	0	8	28	·	·	·
COc1ccc(S(=O)(=O)NC2CCCCCC2)cc1C(N)=O	1	12	28	-3	-15	2	·	·	·
CCOC(=O)CNC(=O)CSc1nc(Cc2ccccc2)nc2ccccc12	1	-19	18	-1	0	-13	·	·	·
COc1ccc(/C=N/N2C(=O)C3C4C=CC(CC4)C3C2=O)c(OC)c1 (configuration not stated)	-10	-7	-2	-3	23	7	·	·	·
CC(C)(CO)CNC(=O)CCc1nnc(-c2ccc(-c3ccccc3)cc2)o1	-11	9	23	-1	3	26	·	·	·
N#Cc1nc(-c2ccc(OCc3ccccc3)cc2)oc1NCCCn1ccnc1	8	16	16	44	-10	15	·	·	·
c1csc(CNc2nc(-c3cccs3)nc3ccccc23)c1	-5	42*	57*	6	-8	51*	44*	10	52*
CCOC(=O)c1sc(NC(=O)C(C)(C)C)cc1C	-2	31	33	4	27	34	·	·	·
Cn1ccsc1=NC(=O)c1ccc(Cl)c([N+](=O)[O-])c1	-5	-7	-1	-2	10	-1	·	·	·
O=C(CNc1cccc(S(=O)(=O)N2CCCC2)c1)Nc1ccc(F)cc1F	3	4	22	-7	23	15	·	·	·
C#C[C@]1(O)CC[C@H]2[C@@H]3CCc4cc(O)ccc4[C@H]3CC[C@@]21C	11	27	52*	-7	-29	50*	34*	·	49*
Cn1ncc(Cl)c1C(=O)N1CCN(c2ccc(Cl)c(Cl)c2)CC1	10	27	50*	-2	-29	41*	20	·	42*
